This passage reports AC50 and outcome results from PubChem BioAssay (EPA / NIEHS).

Active and inactive are the calls of the source. How the source made its calls: active means hit-call score of the fitted dose curve at least 0.9, where 1 is the maximum; inactive means score below 0.9.

Read-out in this test: Cytochrome P450 (CYP1A2), CYP1A2 (gene 1544)
The test is described as follows: LTEA_HepaRG_CYP1A2: Life Technologies and Expression Analysis (LTEA) Assay for Cytochrome P450 (CYP1A2) using HepaRG (AID 2283479).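 On AC50: TaqMan qRT-PCR transcript level normalized to ACTB GAPDH and POLR2A.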 The settings on record: mRNA level, 48 h; actives raise or lower the signal. As to the method: LTEA_HepaRG is a cell based, multiplexed-readout assay that uses HepaRG, a human liver cell line, with measurements taken at 48 hours after chemical dosing on a 96-well plate.LTEA_HepaRG_CYP1A2 is one of 102 assay component(s) measured in the LTEA HepaRG cell culture assay. It is a marker of NR mediated metabolism.Data from the assay component LTEA_HepaRG_CYP1A2 was analyzed into 1 endpoint. This assay endpoint, LTEA_HepaRG_CYP1A2, was analyzed with bidirectional fitting relative to DMSO as the negative control and baseline of activity. Using a type of inducible reporter, measures of mRNA induction for gain or loss-of-signal activity can be used to understand regulation of transcription factor activity. To generalize the intended target to other relatable targets, this assay endpoint is annotated to the cyp intended target family, where the subfamily is xenobiotic metabolism.
A total of 1060 chemcials from the ToxCast library were tested in eight-point concentration-response experiments. Cell culture and cytotoxicity assays were conducted at Thermo Fisher Scientific's Custom Services facility (Madison, WI). A single lot of human HepaRG cells (Thermo Fisher Scientific, Frederick, MD) was used for the cell culture experiments. 96-well format collagen type I coated plates of human HepaRG cells were prepared using established methods. Briefly, cryopreserved HepaRG cells were thawed, plated at a density of approximately 100,000 cells/well in HepaRG Thaw, Plate, and General Purpose media (HPRG770, Thermo Fisher Scientific), and incubated for 48 hours. 0.5% DMSO was selected as vehicle control to balance the requisite need of DMSO in HepaRG cultures to maintain differentiation (for example, baseline metabolism, proportions of hepatocytes vs. cholangiocytes), while enabling further hepatic receptor pathway activation (for example, PXR and CAR) in response to chemical exposure. 48 hours after plating, the culture medium was replaced with HepaRG Serum-Free Incudtion Media. Cells were exposed to each test chemical in duplicate and maintained in CO2 incubators for another 48 hours. Chemical plates were thawed to room temperature and 200x concentrations of treatment groups were prepared. 8-point conentration-reponse curves were made with the highest exposure at 100 uM, followed by half-log dilutions, all in 0.5% DMSO. Each test plate contained variouse controls, induction positive controls (1mM phenobarbital), cytotoxicity positive controls ([…] aflatoxin B1), vehicle controls (0.5% DMSO), and total lysis controls (0.5% DMSO). Cell morphology images were taken using an Essen IncuCyte FLR automated microscope, with six 96-well plates imaged in about 24 minutes. Images were captured and exported and JPEG files. Spent culture media was transfered to black-well plates for the LDH assay, and remaining media was sorted at -80 C for later use. Cells were treated with RLT buffer and frozen until shipped for gene expression analysis. Total RNA was isolated from the cell suspension in 75 uL of Buffer RLT (Qiagen, Germantown, MD 20874) by Quintiles/Expression Analysis (Durham, NC) using a custom isolation procedure. Total RNA from each plate well was transferred to a preamplification plate. Fluidigm's 96.96 Dynamic ArrayTM (Fluidigm, Amsterdam, the Netherlands) technology was used for gene expression analyses by quantitative reverse transcription polymerase chain reaction (qRT-PCR, performed by Quintiles/Expression Analysis, Durham, NC)89. Standard TaqManTM Assays (Applied Biosystems/ThermoFisher Scientific, Foster City, CA) were used to assess the expression of 93 genes selected based on their selectivity and sensitivity to important hepatic receptors known to be modulated by environmental chemicals; importance in human hepatocyte functionality; and hepatotoxicity. […]
Turning to `CCCCCCCCCCCCc1ccccc1S(=O)(=O)O`, the AC50 is 84.6 µM (active).

On to `Cc1cc(C)c(O)c(C)c1`, for which the result was inactive.

Take `c1ccc2c(c1)ccc1ccccc12`: the compound was classed as inactive.

`NC(=O)N(O)[C@@H]1C=C[C@H](Oc2cccc(Oc3ccc(F)cc3)c2)C1`: the AC50 is 21.2 µM (active).

For the compound `COCC(C)OCC(C)O` (stereo not given), the compound was classed as inactive.

`Nc1cccc2c(N)cccc12`: the AC50 was 20.1 µM (active).

Take `O=C(O)c1ccccc1C(c1ccc(O)cc1)c1ccc(O)cc1`: the compound was called inactive.

For `C[C@@H]1C[C@H]2[C@@H]3CCC4=CC(=O)C=C[C@]4(C)[C@@]3(F)[C@@H](O)C[C@]2(C)[C@@]1(O)C(=O)COP(=O)(O)O`, the call was inactive.

In the case of `O=C(O)Cc1cc(I)c(Oc2cc(I)c(O)c(I)c2)c(I)c1`, the AC50 is 0.0864 µM (active).

`NC(=O)N1C(=O)C(C(=O)c2cc(Cl)cs2)c2cc(F)c(Cl)cc21` (stereo not given): the AC50 was 4.16 µM (active).

`CN1CCN(c2ccccc2/C=C2\SCCN(c3ccc(Cl)c(Cl)c3)C2=O)CC1`: the AC50 is 4.69 µM (active).

`ClC1=C(Cl)C(Cl)(Cl)C(Cl)=C1Cl`: the compound was called inactive.

Consider `CCC(C)(C)C1CCC(O)CC1` (stereo not given), for which the compound was called inactive.

Consider `COC(=O)CCCCC(=O)OC`, for which the result was inactive.

`OC1CCCCC1`: the compound was called inactive.

For the compound `CC(C)(C)c1cc(C(C)(C)C)c(O)c(C(C)(C)C)c1`, the AC50 was 5.21 µM (active).

For the compound `CC[C@H](c1ccc(O)cc1)[C@@H](CC)c1ccc(O)cc1`, the compound was classed as inactive.

On to `OCCC(F)(F)C(F)(F)C(F)(F)C(F)(F)C(F)(F)C(F)(F)C(F)(F)C(F)(F)F`, for which the compound was called inactive.

For the compound `CCOC(=O)CC(O)(CC(=O)OCC)C(=O)OCC`, the outcome was inactive.

`COCC(C)O` (stereo not given): the result was inactive.

In the case of `Cc1oc(-c2ccccc2)nc1CCOc1ccc(C[C@H](Nc2ccccc2C(=O)c2ccccc2)C(=O)O)cc1`, the AC50 was 27.2 µM (active).

As to `CCc1ccc(CCOc2ccc(CC3SC(=O)NC3=O)cc2)nc1` (stereo not given), the AC50 is 31.6 µM (active).

As for `CCc1nn(C2CCCCC2)c2cc(C3(C#N)CCC(C(=O)O)CC3)ccc12` (stereo not given), the AC50 was 91 µM (active).

As to `OCCC(F)(F)C(F)(F)C(F)(F)C(F)(F)C(F)(F)C(F)(F)F`, the compound was called inactive.

For the compound `Cc1cc(CCN2CCN(c3nsc4ccccc34)CC2)cc2c1NC(=O)CC2(C)C`, the AC50 was 12.6 µM (active).

With `CCCCCCCCCCCCCCCS(=O)(=O)Oc1ccccc1`, the AC50 was 5.56 µM (active).

`CCCCOCCO`: the result was inactive.

Consider `c1ccc2cc3c(ccc4ccccc43)cc2c1`, for which the AC50 was 1.99 µM (active).

As for `CN1CCC[C@H]1c1cccnc1`, the call was inactive.

Regarding `CC(C)(C)CC(C)(C)c1ccc(O)c(-n2nc3ccccc3n2)c1`, the AC50 was 31.3 µM (active).

Consider `CCCOc1sc(C(=O)N2CCC(c3cc(CN)ccc3F)CC2)c(C)c1Br`, for which the compound was called inactive.

With `C#C[C@]1(O)CC[C@H]2[C@@H]3CCC4=CC(=O)CC[C@@H]4[C@H]3CC[C@@]21C`, the compound was classed as inactive.

As for `CC(O)CO` (stereo not given), the result was inactive.

`CC[C@H](C)[C@@H](C(=O)O)n1sc2ccccc2c1=O`: the AC50 is 50 µM (active).

With `CCCCC(CC)COC(=O)CCCCC(=O)OCc1ccccc1` (stereo not given), the call was inactive.

Regarding `COc1ccc([N+](=O)[O-])cc1N`, the concentration at half-maximal activity (AC50) is 50 µM (active).

As to `Oc1cc2ccccc2c2ccccc12`, the AC50 was 22.4 µM (active).

For the compound `CCCOC(=O)c1ccc(O)cc1`, the compound was called inactive.

Consider `CC(C)(C)c1ccc(O)c(C(C)(C)C)c1`, for which the AC50 was 0.104 µM (active).

On to `C=C(C)C(=O)OCCC(F)(F)C(F)(F)C(F)(F)C(F)(F)C(F)(F)C(F)(F)F`, for which the call was inactive.

One may read the AC50 as the midpoint of the concentration-response curve, whichever way the signal moves.
